Laboratory results: the supplement of paper PMC6555819

Test system: VDR:RXRa (NR concentration 270 nM, RXRa partner concentration 90 nM)
Assay: PBM binding z-score (relative to random genomic background probes); higher = stronger binding; sequences stand for … in GC…GCGATTGACAGCGTAGAATGAAGG
Method: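 Protein-binding microarray (Agilent 4x180K custom design, double-stranded 60-nt probes: 5' GC cap, 34-nt variable region, 24-nt constant primer region; full probe sequence given). Purified or IVT nuclear receptor:RXRα heterodimers (3:1 NR:RXRα, mostly 270:90 nM) or homodimers were incubated for 1 h in PBS with 2% milk and no ligand, then detected with Alexa488 antibodies. Fluorescence from o1-orientation probes (~5 replicates averaged) was converted to z-scores against 500 random hg19 background probes. Variable regions are seed direct-repeat (DR0–DR5) sites, all their single-nucleotide variants and half-site ablations.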

Row | Sequence | PBM binding z-score
1 | TAGCCTAGGTCAGATCAGGCCAGTATACGCTATA | 0.996
2 | CAAACTAGGTCAAGGTCAATGTCGGTTTGTGCCA | 4.81
3 | TCTCGGAGGACCCGAAAGGTCAGAGCTCGACATC | 2.45
4 | TAATATAGGTAAAGGTGAAAGTCGAACGATATGA | 1
5 | TCGTGTAGGTTAGGGGCATTCAGAATGGCGTCGA | 0.914
6 | TCAGACAGGTGAAGATAACTCAGGTACGCAGTCG | 0.709
7 | CCGAGTAGGTTCTGGGGCATTCAGGCAACGGTGA | -0.552
8 | ATCTCTAGGTAAAGATAGTTCAGTGGATGCAAAT | 0.451
9 | CTATCAAGGTGAACAAGGTCGTTGATTACTATTC | 6.12
10 | CCTAGTTGGTCTGGAGGTCACACACCGGATATGA | 4.03
11 | CCAGACAGGTGAAAGGTATCTCAGTCTGGTACGC | 0.0976
12 | TAGCCTAGGTCATGCGGGCCATTATAGTGTCGGC | 4.09
13 | CCATACGGGTCAAGGTTATAGCACGGGTGGTACG | 3.11
14 | TCTGCTAGGACAACGATGGTCAGCTAATCTGCTA | -0.784
15 | CCGACTGGTGCAAGGTTACCATAACGCACAGCCA | 0.278
16 | ATCGAAAGGTCGACGAGGTGAGGATACACCGTTT | 5.19
17 | TCGAGCAGGTTAGTCGGGGCATTCAGCCAACATA | 2.09
18 | AATACAGGGTCTTCGTAGGCCAGAGTACGCACAG | 0.0684
19 | TCATATAGGTAAAGGTGACAGTCGAACGATATGA | 0.874
20 | CCTACAGGGCCATCAGGTCATTGATATCAACGTT | 2.48

Row | Sequence | PBM binding z-score
21 | CTCGAAAGGTCGGTGGAGGTGAGTATACGGATAA | 1.79
22 | TGAATGAGGTTATAAGATCTGGGAACGTTGCAAA | 0.768
23 | CCTACTGGGCCAAAAAGGTCAATGATGCCGATAA | 4.18
24 | CAAACTAGGTCAAGGACAGTGAATCTCCGCACGC | 1.56
25 | TCGAGTAGTTTAGGGGCATTCAGAATGGCGTCGA | 0.605
26 | ACTATTAGTTGAGACGAGGACAACCGATAGGTTG | 0.286
27 | TCTAGCAGGCCAGACGGTCACTCAAGAGGTACGG | -0.346
28 | TCATATAGGTATACAGGTGAAAGTCCGTAAGTTA | 1.07
29 | ACTAGTTGGTCAGCGGAGGTCACACACAATTCGG | 3.98
30 | TCTCGGAGGACACGAAAGGTCAGAGCACGACATC | 3.41
31 | GCTGCTAGGTCAACTGATAGTCAGCTAAAGCTCG | 0.945
32 | GTAGCAAGGTGAATAGGTCGTTGATGAGTAGGCG | 0.451
33 | CCTCGGAGGACAACAGGAGGTCACAGCTGCCAGA | 3.53
34 | CCGAGTGGGGCAAGGTTACCATAACGCACAGCCA | 0.482
35 | TCTCGGAGGACACGACAGGTCAGAGCTCGACATC | 0.875
36 | ACTAGTTGGTCAGCTGAGGTCTCACACAATTCGG | 0.0458
37 | ATATGTAGGTTATCGGGTCATGCAGTTTGCGCAT | 4.98
38 | GTTACAGGGTCAGCTAGAGGCCAGAGTATGGAAA | 3.39
39 | ATATTTAGGTTACATCCGGGTCATTCAGGCTATG | 4.13
40 | TCGAGTAGGTTACCAATGGGGCATTTAGCTTTCT | 0.185
